{"source": "PubChem BioAssay (NCATS)", "note": "Unmarked numbers belong to inactive results. The call rests on the fitted dose curve; in most records, active means well fitted curve in the direction sought with a large enough effect; inconclusive means small, poorly fitted or top-dose-only effect, or another doubt; inactive means no such curve, though single readings can be large or run the other way."}
{"assay": "Validation qHTS assay for inhibitors of Activation Induced Cytidine Deaminase (AID): UDG Counterscreen signal (AID 1347427); further: 0% is about no effect", "conditions": "biochemical UDG counterscreen, fluorescence signal; series mostly up to 115 µM; activity, negative = inhibition: at the top concentration", "how_it_was_run": "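Fluorescence at 560 nm excitation, 665 nm emission reports UDG signal after 250 mM NaOH (2x) addition and 30 min. Enzymes (AID 1 uM, UDG 2 U/mL, at 4/3x) preincubated 10 min with compound, then 4 h with 4x 250 nM DJC20/DJC23 substrate at room temperature.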", "units": {"activity, negative = inhibition": "%"}}
{"smiles": "Oc1ccccc1O", "activity, negative = inhibition": 2.41}
{"smiles": "CSc1ccccc1N1CCN(CCCCCC(=O)NC2CCCc3ccccc32)CC1", "note": "(stereo unspecified)", "activity, negative = inhibition": -2.13}
{"smiles": "O=C1/C(=C/c2ccsc2)CC/C1=C\\c1cccs1", "activity, negative = inhibition": 10.8}
{"smiles": "CCCCCCCCCCCCCCCCCC(=O)OC(CC(=O)O)C[N+](C)(C)C", "note": "(stereo unspecified)", "activity, negative = inhibition": -10.3}
{"smiles": "Nc1ncnc2c1c(I)cn2[C@@H]1C[C@H](N)[C@@H](O)[C@H]1O", "activity, negative = inhibition": 5.22}
{"smiles": "Cn1cc(C2=C(c3ccc(Cl)cc3Cl)C(=O)NC2=O)c2ccccc21", "activity, negative = inhibition": 5.12}
{"smiles": "CCCCCCCCCCCCCCCC(=O)NCC(COP(=O)([O-])OCC[N+](C)(C)C)OCC", "note": "(stereo unspecified)", "activity, negative = inhibition": -2.97}
{"smiles": "CCCCCCCCCCCCCCCCCCNC(=O)OCC(COP(=O)([O-])OCC[n+]1ccsc1)OC", "note": "(stereo unspecified)", "activity, negative = inhibition": 8.23}
{"smiles": "CC(COc1ccc(/C=C/c2ccccc2)cc1)[N+](C)(C)C", "note": "(stereo unspecified)", "activity, negative = inhibition": -11.6}
{"smiles": "O=C(c1cc(O)c(O)c([N+](=O)[O-])c1)c1ccccc1F", "activity, negative = inhibition": 10.8}
{"smiles": "NCCCS(=O)(=O)O", "activity, negative = inhibition": 7.94}
{"smiles": "Nc1nc(Nc2ccccc2)nc2c1ncn2[C@@H]1O[C@H](CO)[C@@H](O)[C@H]1O", "activity, negative = inhibition": 14.8}
{"smiles": "Cc1ccccc1CNc1ncnc2c1ncn2C1OC(CO)C(O)C1O", "note": "(stereo unspecified)", "activity, negative = inhibition": 13.8}
{"smiles": "CN1CCc2cc(O)c(O)cc2C(c2ccccc2)C1", "note": "(stereo unspecified)", "activity, negative = inhibition": 2.69}
{"smiles": "NC[C@@H]1O[C@H](C23CC4CC(CC(C4)C2)C3)Cc2c1ccc(O)c2O", "activity, negative = inhibition": 0.276}
{"smiles": "Nc1ncnc2c1ncn2[C@@H]1O[C@H](COP(=O)(O)CP(=O)(O)OP(=O)(O)O)[C@@H](O)[C@H]1O", "activity, negative = inhibition": 11.1}
{"smiles": "NCCCCCCCCCCN", "activity, negative = inhibition": 10.1}
{"smiles": "C[C@@H](NC(=O)/C(C#N)=C/c1ccc(O)c(O)c1)c1ccccc1", "activity, negative = inhibition": 6.39}
{"smiles": "CNC(=O)[C@H]1O[C@@H](n2cnc3c(NCc4cccc(I)c4)ncnc32)[C@H](O)[C@@H]1O", "activity, negative = inhibition": 12.3}
{"smiles": "O=C(Nc1ccccc1)c1cc([N+](=O)[O-])ccc1Cl", "activity, negative = inhibition": -5.87}
{"smiles": "OCC1O[C@H](O)C(Cl)C(O)C1O", "note": "(stereo partly specified)", "activity, negative = inhibition": 8.82}
{"smiles": "CCCn1c(=O)c2[nH]c(-c3ccc(OCC(=O)NCCN)cc3)nc2n(CCC)c1=O", "activity, negative = inhibition": -14.4}
{"smiles": "NCCNC(=O)c1ncsc1-c1cccc(F)c1", "activity, negative = inhibition": -7.04}
{"smiles": "COc1cc2nc(N3CCN(C(=O)OCc4ccccc4)C(C(=O)NC(C)(C)C)C3)nc(N)c2cc1OC", "note": "(stereo unspecified)", "activity, negative = inhibition": 0.328}
{"smiles": "N#C/C(=C\\c1ccc(O)c(O)c1)C(=O)c1ccc(O)c(O)c1", "activity, negative = inhibition": -1.71}
{"smiles": "CN=c1nc(-c2ccccc2)n(-c2ccccc2)s1", "activity, negative = inhibition": 8.95}
{"smiles": "Ic1ccc(N2CCN(Cc3c[nH]c4ncccc34)CC2)cc1", "activity, negative = inhibition": 6.43}
{"smiles": "NC(=S)c1ccc[n+]([C@@H]2O[C@@H](COP(=O)([O-])OP(=O)(O)OC[C@H]3O[C@@H](n4cnc5c(N)ncnc54)[C@H](OP(=O)(O)O)[C@@H]3O)C(O)C2O)c1", "note": "(stereo partly specified)", "activity, negative = inhibition": 9.99}
{"smiles": "CN(C)CCC(c1ccc(Cl)cc1)c1ccccn1", "note": "(stereo unspecified)", "activity, negative = inhibition": 12.9}
{"smiles": "N=c1ccn2c(n1)O[C@H]1[C@H](O)[C@@H](CO)O[C@H]12", "activity, negative = inhibition": 5.07}
{"smiles": "Cc1nc2sccn2c(=O)c1CCN1CCC(=C(c2ccccc2)c2ccc(F)cc2)CC1", "activity, negative = inhibition": 2.38}
{"smiles": "CC(C)CC(NP(=O)(O)O[C@@H]1O[C@@H](C)[C@H](O)[C@@H](O)[C@H]1O)C(=O)NC(Cc1c[nH]c2ccccc12)C(=O)O", "note": "(stereo partly specified)", "activity, negative = inhibition": 2.73}
{"smiles": "Clc1ccc(N2CCN(Cc3c[nH]c4ncccc34)CC2)cc1", "activity, negative = inhibition": 4.68}
{"smiles": "NCC1OC(O[C@H]2[C@H](O)[C@@H](OC3C(O)C(N)CC(N)C3OC3OC(CO)C(O)C(O)C3N)O[C@@H]2CO)C(N)C(O)C1O", "note": "(stereo partly specified)", "activity, negative = inhibition": 12.8}
{"smiles": "CCCCC#Cc1nc(NC)c2ncn([C@@H]3O[C@H](CO)[C@@H](O)[C@H]3O)c2n1", "activity, negative = inhibition": 11.9}
{"smiles": "S=C(S)OC1CC2CC1C1CCCC21", "note": "(stereo unspecified)", "activity, negative = inhibition": 5.92}
